Compounds with a hit are over-represented: about 22% of the library has one in this group of screens.
CYP2C9 inh: human CYP2C9 inhibition | P11712 | CYP2C9 Supersomes, luciferin-H conversion, luminescence | inhibition, % at 5 µM | 20% of 96,000 active;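 active = blocking of liver enzyme CYP2C9 beyond about 50% at 5 µM, limit read from the data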
Target sequence (P11712 whole entry, looked up): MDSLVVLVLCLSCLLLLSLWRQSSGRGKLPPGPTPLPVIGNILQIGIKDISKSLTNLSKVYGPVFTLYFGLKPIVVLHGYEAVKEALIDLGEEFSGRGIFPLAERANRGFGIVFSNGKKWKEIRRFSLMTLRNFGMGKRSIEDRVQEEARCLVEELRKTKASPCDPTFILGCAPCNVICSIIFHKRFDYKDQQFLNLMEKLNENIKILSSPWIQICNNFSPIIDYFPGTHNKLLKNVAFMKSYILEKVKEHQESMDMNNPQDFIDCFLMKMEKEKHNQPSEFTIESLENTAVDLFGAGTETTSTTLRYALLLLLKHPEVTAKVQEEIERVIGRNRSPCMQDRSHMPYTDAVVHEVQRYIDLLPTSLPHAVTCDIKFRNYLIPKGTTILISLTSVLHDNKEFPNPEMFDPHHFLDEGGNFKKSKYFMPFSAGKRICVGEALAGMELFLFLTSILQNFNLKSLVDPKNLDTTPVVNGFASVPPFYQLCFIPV
CYP2C19 inhib: blocks human cytochrome P450 2C19. P33261. CYP2C19 Supersomes, luciferin-H EGE luminescence, 30 min. inhibition, % at 5 µM. 21% of 96,000 active;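 active = CYP2C19 inhibition above a set limit at 5 µM in the primary screen, cut at about 50% in these data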;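 note: plate controls were negative control wells for no effect and 2.5 mM tranylcypromine positive control for full effect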
Measles CPE: protection of cells from measles virus; Measles virus-infected cells, CPE protection, absorbance; protection (pct of control), % at 4 µM; 1.5% of 140,000 active; AID 841; in the data active = protection mostly above about 24%, no sharp cut-off; inactive = mostly below about 26%
CYP2C9 activ: increases human cytochrome P450 2C9 activity. 1.4% of 96,000 active. activation factor at 5 µM. AID 1024. P11712. recombinant CYP2C9, luciferin-H conversion, luminescence; active compounds read high; factor 1 = untreated enzyme, 0 = blocked;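 active = activation factor of 2 or more for CYP2C9 at a 5 µM dose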;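 note: 0 = sulfaphenazole-blocked wells and 1 = vehicle-only wells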
CYP2C19 activ: activators of human cytochrome P450 2C19 | P33261 | activation factor at 5 µM | 96,000 tested, under 10 active | recombinant CYP2C19, luciferin-H EGE luminescence; active compounds read high; 0 = fully inhibited enzyme, 1 = untreated enzyme | AID 1025;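 active = activation factor of at least 2 at 5 µM in the primary screen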;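 note: 0 = wells with 2.5 mM tranylcypromine and 1 = vehicle-only wells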
Numbers without * were called inactive; . = no result shown.

SMILES	CYP2C9 inh	CYP2C19 inhib	Measles CPE	CYP2C9 activ	CYP2C19 activ
Cc1cccc(C)c1NC(=O)c1sccc1SCc1cccc(C(F)(F)F)c1	73*	69*	7	0.3	0.3
O=C(CSCc1ccccc1Cl)NN=C1CCCCCC1	12	63*	4	0.9	0.4
CCOc1ccc(NCC(=O)Nc2ccc(C)cc2C)cc1	8	11	3	0.9	0.9
CCOC(=O)c1c(N)sc2c1CCC1C(=O)N(C3CCCCC3)C(=O)C21 (configuration not stated)	90*	91*	7	0.1	0.1
O=c1sc2ccccc2n1CCCOc1ccccc1	62*	47	9	0.4	0.5
C=CCn1c(=O)c2ccccc2n2c(SCc3nc(N)nc(Nc4ccccc4C)n3)nnc12	32	20	9	0.7	0.8
CCCOc1ccc(NC(=O)C(=O)NCCCn2ccnc2)cc1	.	.	6	.	.
COCC(=O)Nc1nc(-c2ccc(C)cc2)c(C)s1	.	.	7	.	.
O=C(c1cc(C(=O)NCCc2ccccc2)c(=O)n(CCc2ccccc2)c1)c1cc(Cl)ccc1O	.	.	11	.	.
COc1ccc(NS(=O)(=O)c2ccc(O)c(C(=O)OCC(=O)N3CC(C)OC(C)C3)c2)cc1 (configuration not stated)	82*	71*	2	0.2	0.3
Cc1noc(C)c1C(=O)N1CCN(Cc2ccc3c(c2)OCO3)CC1	-6	3	4	1.1	1
CC1CC(N(C(=O)c2ccco2)c2ccccc2)c2ccccc2N1 (configuration not stated)	96*	84*	13	0	0.2
Nc1ccc(C(=O)OCc2csc(-c3ccccc3)n2)cc1[N+](=O)[O-]	.	.	11	.	.
CCCn1nnc(NC(=O)c2ccc(Br)cc2)n1	15	56*	6	0.9	0.4
O=Cc1cn(CC(=O)N2CCCc3ccccc32)c2ccccc12	.	.	9	.	.
COc1ccc(C(C)(C)C)cc1NC(=O)COC(=O)c1cnc(C)cn1	27	12	8	0.7	0.9
Cc1csc2nc(CSc3ccc(Cl)cc3)cn12	-261	73*	9	3.6*	0.3
Cn1c(Cn2nnc3ccccc32)nnc1SCC(N)=O	-19	-20	25	1.2	1.2
COc1ccc(CCNC(=O)CSc2ncn[nH]2)cc1	14	52*	14	0.9	0.5
COC(=O)c1ccc(C2CC(=O)Nc3cc(OC)c(OC)c(OC)c32)cc1 (configuration not stated)	88*	93*	2	0.1	0.1
CCN(CC)C(=O)c1cc(C(C)(C)C)c(O)c(C(C)(C)C)c1	.	.	32	.	.
COc1ccc(NC(=O)c2oc3ccccc3c2NC(=O)c2ccco2)cc1	19	60*	17	0.8	0.4
CCCC(=O)c1cc(F)c(N2CCOCC2)cc1C	43	53*	5	0.6	0.5
O=C(CSc1nc2ccccc2s1)N1CCCCC1	21	84*	11	0.8	0.2
CCCn1nc2cc(C(=O)N(CC)c3ccc(OC)cc3)ccc2c1OCC	26	17	15	0.7	0.8
SMILES	CYP2C9 inh	CYP2C19 inhib	Measles CPE	CYP2C9 activ	CYP2C19 activ
COC(=O)C1=CN(C2CC2)C=C(C(=O)OC)C1c1ccccc1OC	66*	70*	34	0.3	0.3
CCN(CC)c1ccc(C=C(c2nnnn2-c2ccc(C)cc2)c2nnnn2-c2ccc(C)cc2)cc1	.	.	8	.	.
Cc1ccccc1SCC(=O)OCC(=O)Nc1sccc1C(N)=O	.	.	46*	.	.
COc1ccc(C(=O)NC(=S)N2CCCCC2)cc1[N+](=O)[O-]	.	.	35	.	.
O=C(CCC1COc2ccccc2O1)NC1CCCCC1 (configuration not stated)	12	56*	14	0.9	0.4
N#Cc1cc(-c2ccccc2)c[nH]c1=O	11	-9	12	0.9	1.1
COc1cc(/C=C(\C#N)c2nc3ccccc3[nH]2)ccc1Oc1ccc([N+](=O)[O-])cn1	37	12	19	0.6	0.9
CCCCC(=O)OCCNC(=O)c1cc2ccccc2oc1=O	32	59*	8	0.7	0.4
Cn1c(=O)c2cc(S(=O)(=O)NC(C(=O)NCc3cccnc3)c3ccccc3)ccc2n(C)c1=O (configuration not stated)	13	29	12	0.9	0.7
CCCOc1ccc(CC(CC(=O)O)(C(=O)O)C(=O)O)cc1	-6	1	46*	1.1	1
CCn1c(SCc2ccc(OC)cc2)nnc1-c1ccncc1	12	92*	9	0.9	0.1
C=CCOC(=O)C1=C(C)NC(=S)NC1/C=C/c1ccccc1 (configuration not stated)	65*	60*	10	0.4	0.4
CC1=C(C#N)C(NC(=O)c2ccc(Cl)cc2)(C(F)(F)F)C(=O)N1 (configuration not stated)	.	.	8	.	.
O=C(O)c1ccc(NC(=S)NC2CCCCC2)cc1	.	.	38	.	.
COC(=O)CCC(=O)Nc1ccc(Cl)c(Cl)c1	2	28	3	1	0.7
COc1ccccc1C(=O)NC(=Nc1nc2ccccc2o1)NC(=O)c1ccccc1OC	73*	65*	6	0.3	0.3
O=C(O)CC(Cc1ccccc1)c1ccc2c(c1)OCO2 (configuration not stated)	11	18	27	0.9	0.8
CCc1ccc2c(c1)/C(=C/C(=O)c1cccs1)C(=O)N2	20	8	11	0.8	0.9
O=C(CSc1n[nH]c(-c2ccncc2)n1)NCCc1ccccc1	97*	92*	2	0	0.1
COc1ccc(C2C(C(=O)Nc3cc(C)on3)c3ccccc3C(=O)N2C)cc1 (configuration not stated)	69*	22	9	0.3	0.8
COc1cc(Cl)c(S(=O)(=O)NCc2cccnc2)cc1Cl	11	85*	8	0.9	0.1
O=C1/C(=C\c2ccco2)SC(=S)N1c1ccc(O)cc1	.	.	39*	.	.
CN(CC(=O)N1CCN(c2ccccn2)CC1)S(=O)(=O)c1ccc2ccccc2c1	-172	26	26	2.7*	0.7
COc1ccc(N2CC(C(=O)NC3CC(C)(C)NC(C)(C)C3)CC2=O)cc1 (configuration not stated)	10	-11	9	0.9	1.1
Cc1cc2c(C)ccc(C)c2nc1SCC(=O)c1cccs1	55*	-2	20	0.5	1
COc1cccc(N=C2SC(C(=O)Nc3ccc(F)cc3)CC(=O)N2C)c1 (configuration not stated)	99*	83*	8	0	0.2
CC1CCCCC1n1c(=S)[nH]c2ccccc2c1=O (configuration not stated)	20	72*	20	0.8	0.3
